Experimental data published in the supplement of paper PMC8975748.
Counter-ions that a name gives are not always drawn. ± gives the standard deviation of the averaged measurements.

How the values were obtained:
[1] = test system: Saccharomyces cerevisiae BY4741 SeMeCo community; assay: mean cell size (pixel area) (pixels); higher = larger cells; settings: 10 µM; 24 h; SM minimal medium
In short: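 A Saccharomyces cerevisiae BY4741 community carrying four plasmids, each with a fluorescent marker and each complementing one auxotrophy, was exposed for 24 h to drug at a final 10 µM in SM medium in acoustically predosed 384-well plates. The overnight preculture (OD600 = 1.0) was diluted to OD600 = 0.3 before 70 µl was added per well. Cells were then fixed with paraformaldehyde, imaged by automated confocal microscopy and analysed in Harmony to derive mean cell pixel area per well, averaged over 3 replicates. Same SeMeCo high-content imaging drug screen: Selleck FDA-approved drugs at 10 µM, 24 h in SM medium, 384-well plates, 3 replicates.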

[2] = test system: Saccharomyces cerevisiae BY4741 SeMeCo community; assay: z-score of prototroph abundance vs DMSO median; higher = larger share of this subpopulation than in DMSO controls; settings: 10 µM; 24 h; SM minimal medium; subpopulation (auxotrophy): Prototroph
In short: (§1)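 Cells of a Saccharomyces cerevisiae BY4741 community, carrying four plasmids that each restored one auxotrophy and encoded a distinct fluorescent protein, were pre-grown overnight to OD600 1.0 and diluted to 0.3. A 70 µl volume was added to 384-well plates acoustically predosed with library drugs (10 µM final) and grown 24 h in minimal SM medium. After paraformaldehyde fixation, automated confocal microscopy was used, with single-auxotroph fluorescent strains for thresholds and autofluorescence correction. The abundance of each subpopulation was scored as a z-score against the vehicle-well median.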

[3] = test system: Saccharomyces cerevisiae BY4741 SeMeCo community; assay: z-score of subpopulation abundance vs DMSO median, subpopulation auxotrophic for M; higher = larger share of this subpopulation than in DMSO controls; settings: 10 µM; 24 h; SM minimal medium; subpopulation (auxotrophy): M
In short: as §1

[4] = test system: Saccharomyces cerevisiae BY4741 SeMeCo community; assay: z-score of subpopulation abundance vs DMSO median, subpopulation auxotrophic for L; higher = larger share of this subpopulation than in DMSO controls; settings: 10 µM; 24 h; SM minimal medium; subpopulation (auxotrophy): L
In short: as §1

[5] = test system: Saccharomyces cerevisiae BY4741 SeMeCo community; assay: z-score of subpopulation abundance vs DMSO median, subpopulation auxotrophic for U; higher = larger share of this subpopulation than in DMSO controls; settings: 10 µM; 24 h; SM minimal medium; subpopulation (auxotrophy): U
In short: as §1

[6] = test system: Saccharomyces cerevisiae BY4741 SeMeCo community; assay: z-score of subpopulation abundance vs DMSO median, subpopulation auxotrophic for H; higher = larger share of this subpopulation than in DMSO controls; settings: 10 µM; 24 h; SM minimal medium; subpopulation (auxotrophy): H
In short: as §1

[7] = test system: Saccharomyces cerevisiae BY4741 SeMeCo community; assay: z-score of subpopulation abundance vs DMSO median, subpopulation auxotrophic for LU; higher = larger share of this subpopulation than in DMSO controls; settings: 10 µM; 24 h; SM minimal medium; subpopulation (auxotrophy): LU
In short: as §1

[8] = test system: Saccharomyces cerevisiae BY4741 SeMeCo community; assay: z-score of subpopulation abundance vs DMSO median, subpopulation auxotrophic for LM; higher = larger share of this subpopulation than in DMSO controls; settings: 10 µM; 24 h; SM minimal medium; subpopulation (auxotrophy): LM
In short: as §1

[9] = test system: Saccharomyces cerevisiae BY4741 SeMeCo community; assay: z-score of subpopulation abundance vs DMSO median, subpopulation auxotrophic for HM; higher = larger share of this subpopulation than in DMSO controls; settings: 10 µM; 24 h; SM minimal medium; subpopulation (auxotrophy): HM
In short: as §1

[10] = test system: Saccharomyces cerevisiae BY4741 SeMeCo community; assay: z-score of subpopulation abundance vs DMSO median, subpopulation auxotrophic for HU; higher = larger share of this subpopulation than in DMSO controls; settings: 10 µM; 24 h; SM minimal medium; subpopulation (auxotrophy): HU
In short: as §1

[11] = test system: Saccharomyces cerevisiae BY4741 SeMeCo community; assay: z-score of subpopulation abundance vs DMSO median, subpopulation auxotrophic for UM; higher = larger share of this subpopulation than in DMSO controls; settings: 10 µM; 24 h; SM minimal medium; subpopulation (auxotrophy): UM
In short: as §1

[12] = test system: Saccharomyces cerevisiae BY4741 SeMeCo community; assay: z-score of subpopulation abundance vs DMSO median, subpopulation auxotrophic for HLU; higher = larger share of this subpopulation than in DMSO controls; settings: 10 µM; 24 h; SM minimal medium; subpopulation (auxotrophy): HLU
In short: as §1

[13] = test system: Saccharomyces cerevisiae BY4741 SeMeCo community; assay: z-score of subpopulation abundance vs DMSO median, subpopulation auxotrophic for HUM; higher = larger share of this subpopulation than in DMSO controls; settings: 10 µM; 24 h; SM minimal medium; subpopulation (auxotrophy): HUM
In short: as §1

[14] = test system: Saccharomyces cerevisiae BY4741 SeMeCo community; assay: z-score of subpopulation abundance vs DMSO median, subpopulation auxotrophic for HLUM; higher = larger share of this subpopulation than in DMSO controls; settings: 10 µM; 24 h; SM minimal medium; subpopulation (auxotrophy): HLUM
In short: as §1

[15] = test system: Saccharomyces cerevisiae BY4741 SeMeCo community; assay: z-score of subpopulation abundance vs DMSO median, subpopulation auxotrophic for HL; higher = larger share of this subpopulation than in DMSO controls; settings: 10 µM; 24 h; SM minimal medium; subpopulation (auxotrophy): HL
In short: as §1

[16] = test system: Saccharomyces cerevisiae BY4741 SeMeCo community; assay: z-score of subpopulation abundance vs DMSO median, subpopulation auxotrophic for LUM; higher = larger share of this subpopulation than in DMSO controls; settings: 10 µM; 24 h; SM minimal medium; subpopulation (auxotrophy): LUM
In short: as §1

[17] = test system: Saccharomyces cerevisiae BY4741 SeMeCo community; assay: z-score of subpopulation abundance vs DMSO median, subpopulation auxotrophic for HLM; higher = larger share of this subpopulation than in DMSO controls; settings: 10 µM; 24 h; SM minimal medium; subpopulation (auxotrophy): HLM
In short: as §1

Structure (SMILES) | mean cell size [1] | z-score of prototroph abundance [2] | z-score of subpopulation abundance [3] | z-score of subpopulation abundance [4] | z-score of subpopulation abundance [5] | z-score of subpopulation abundance [6] | z-score of subpopulation abundance [7] | z-score of subpopulation abundance [8] | z-score of subpopulation abundance [9] | z-score of subpopulation abundance [10] | z-score of subpopulation abundance [11] | z-score of subpopulation abundance [12] | z-score of subpopulation abundance [13] | z-score of subpopulation abundance [14] | z-score of subpopulation abundance [15] | z-score of subpopulation abundance [16] | z-score of subpopulation abundance [17]
O=c1[nH]cnc2c1ncn2[C@@H]1O[C@H](CO)[C@@H](O)[C@H]1O [Isoprinosine] | 12 ± 0.19 | 0.72 | -0.21 | -0.33 | -0.71 | 0.09 | -1.21 | 0 | -0.53 | -0.35 | -0.74 | -0.46 | -0.24 | -0.65 | – | – | –
O=C(Nc1cccc(C2=NCCN2)c1)Nc1cccc(C2=NCCN2)c1 [Imidocarb dipropionate] | 12.1 ± 0.27 | 0.72 | -1.19 | -0.04 | 0.07 | -0.78 | 0.44 | -0.28 | -0.79 | 0.05 | – | 0.17 | -0.49 | – | -0.57 | -0.67 | –
C[C@@H](O)[C@H]1C(=O)N2C(C(=O)[O-])=C(SC3Cn4cnc[n+]4C3)[C@H](C)[C@H]12 (some centres undefined) [Biapenem] | 12.11 ± 0.1 | 0.75 | 1.3 | -0.66 | -0.12 | -0.04 | -1.32 | -0.22 | 0.51 | – | -0.17 | -1.25 | -0.24 | -0.81 | -0.48 | -0.49 | –
C[C@](N)(Cc1ccc(O)c(O)c1)C(=O)O [Methyldopa] | 12.3 ± 0.034 | – | -1.02 | -0.9 | -0.29 | 0.34 | -0.35 | -0.77 | -0.81 | -0.06 | -0.7 | -0.36 | -0.27 | -0.4 | – | – | –
CCCCCCCCCCCC(=O)O [Lauric Acid] | 12.2 ± 0.16 | 0.84 | -1.03 | -0.6 | 0.57 | -1.48 | -0.2 | -0.8 | -0.82 | -0.42 | 0.3 | -0.82 | -0.04 | -0.48 | -1.05 | -0.68 | –
COCCCN1CCC(NC(=O)c2cc(Cl)c(N)c3c2OCC3)CC1 [Prucalopride Succinate] | 12.5 ± 0.32 | -1.55 | 0.77 | -0.33 | 0.93 | – | 0.16 | -0.18 | 0.63 | 1.07 | 1.44 | 1.78 | 1.42 | 2.43 | 0.16 | 0.31 | –
O=C1c2cccc3c2[C@H](CCC3)CN1[C@@H]1CN2CCC1CC2 [Palonosetron HCl] | 11.92 ± 0.064 | 0.21 | -0.37 | -0.13 | 0.17 | -0.32 | -0.38 | -0.39 | -0.69 | 0.33 | 0.37 | -0.05 | -0.03 | -0.14 | -0.31 | -0.02 | –
CC[C@@H]1C(=O)OC[C@@H]1Cc1cncn1C [Pilocarpine HCl] | 12.7 ± 0.26 | 0.73 | 0.65 | 0.16 | -0.55 | 0.8 | -0.22 | – | – | -0.93 | -0.51 | -0.93 | – | -0.1 | – | -0.76 | -0.18
C[C@@H](O)[C@H]1C(=O)N2C(C(=O)O)=C([C@H]3CCCO3)S[C@H]12 [Faropenem Sodium] | – | -1.08 | 0.61 | -0.03 | 1.08 | 0.32 | 0.29 | – | 0.48 | 0.81 | 1.27 | 0.66 | – | -0.05 | – | 0.85 | -0.7
CC(=O)NS(=O)(=O)c1ccc(N)cc1 [Sulfacetamide Sodium] | – | -0.69 | 0.42 | -0.02 | 0.86 | 0.92 | 0.61 | -0.08 | 0.1 | -0.34 | 0.35 | -0.24 | – | 0.37 | 0.22 | 0.63 | -0.1
C[N+]1(C)CCC(OC(=O)C(O)(c2ccccc2)C2CCCC2)C1 (centres undefined) [Glycopyrrolate] | – | -0.59 | 0.07 | -0.73 | 1.42 | -0.58 | 0.76 | -0.6 | -0.21 | 0.57 | 1.58 | -0.14 | – | -0.01 | -0.5 | – | 0.17
C[C@H]1COc2c(C3(N)CC3)c(F)cc3c(=O)c(C(=O)O)cn1c23 [Pazufloxacin mesylate] | 12.5 ± 0.28 | – | -0.46 | 0.31 | – | – | 0.86 | – | -0.36 | 0.48 | -0.02 | 1.38 | – | 0.08 | -0.07 | – | -0.08
Cc1cccc(Nc2ccccc2C(=O)O)c1C [Mefenamic Acid] | – | 0.48 | 0.15 | 0.31 | -0.58 | -0.41 | -0.62 | 0.12 | -0.11 | 0.29 | – | -0.38 | – | -0.2 | 0.24 | -0.45 | -0.42
NCCc1ccc(O)c(O)c1 [Dopamine HCl] | – | 1.09 | -0.7 | -1.11 | -0.48 | – | -0.45 | -0.73 | -0.38 | -0.79 | -0.71 | -0.89 | – | -0.04 | -1.06 | -0.34 | -0.89
CC[C@H](Nc1ncnc2[nH]cnc12)c1nc2cccc(F)c2c(=O)n1-c1ccccc1 [Idelalisib (CAL-101, GS-1101)] | 12.58 ± 0.07 | -0.14 | -0.54 | -0.49 | – | – | 0.5 | -0.23 | -0.64 | 0.68 | – | -0.35 | -0.4 | -0.62 | – | 0.11 | –
